Laboratory results published in the supplement of paper PMC13380429.

What was measured:
[1] = tested on: Vero E6 infected with SARS-CoV-2; experiment: morphology score (similarity to uninfected cells); higher = more like uninfected cells; conditions: 24 h
[2] = tested on: Vero E6 infected with SARS-CoV-2; experiment: SARS-CoV-2 infection rate relative to infected DMSO; higher = more infection, active = 60 or less; conditions: 24 h

| Compound | morphology score [1] | SARS-CoV-2 infection rate [2] |
| --- | --- | --- |
| COc1cc(OC)c(C(=O)CCCCN2CCC3(CC2)NC(=O)NC3=O)cc1NS(=O)(=O)c1ccc(C(F)(F)F)cc1 (10 µM) | 0.222 | 93% (inactive) |
| CC(C)(C)N1CCC(c2ccccc2)(c2ccccc2)CC1 [budipine] (10 µM) | 0.395 | 76.5% (inactive) |
| CCCN(CCC)CCc1cccc2c1CC(=O)N2 [ropinirole] (10 µM) | -0.139 | 112% (inactive) |
| NCC1OC(C23CC4CC(CC(C4)C2)C3)Cc2c1ccc(O)c2O (centres undefined) (0.833333 µM) | -0.0685 | 115% (inactive) |
| CCOC(=O)C1=C(C)NC(c2ccccc2)=C(C(=O)OCc2ccc([N+](=O)[O-])cc2)[C@@H]1C#Cc1ccccc1 (10 µM) | 0.304 | 89% (inactive) |
| NCCCC[C@H](NC(=O)[C@@H]1CCCN1C(=O)[C@@H]1CSSC[C@H](NC(=O)CNC(=O)CNC(=O)CN)C(=O)N[C@@H](Cc2ccc(O)cc2)C(=O)N[C@@H](Cc2ccccc2)C(=O)N[C@@H](CCC(N)=O)C(=O)N[C@@H](CC(N)=O)C(=O)N1)C(=O)NCC(N)=O [terlipressin] (10 µM) | 0.0361 | 112% (inactive) |
| C[C@H](NC(=O)[C@@H](O)c1cc(F)cc(F)c1)C(=O)N[C@@H]1C(=O)N(C)c2ccccc2-c2ccccc21 (10 µM) | 0.165 | 101% (inactive) |
| CCn1cc(C(=O)O)c(=O)c2ccc(C)nc21 [nalidixic-acid] (10 µM) | -0.0613 | 106% (inactive) |
| CN1C/C=C/CCOc2cccc(c2)-c2ccnc(n2)Nc2cccc(c2)C1 (10 µM) | -0.0856 | 104% (inactive) |
| CN1[C@@H]2C[C@@H](O)C[C@H]1[C@@H]1O[C@@H]12 [scopine] (10 µM) | 0.146 | 93.5% (inactive) |
| CC(=O)OCC(=O)[C@@]1(OC(C)=O)[C@@H](C)C[C@H]2[C@@H]3C[C@H](F)C4=CC(=O)C=C[C@]4(C)[C@@]3(F)[C@@H](O)C[C@@]21C [diflorasone-diacetate] (10 µM) | 0.0652 | 113% (inactive) |
| CCOC(=O)c1ncn2c1CN(C)C(=O)c1cc(F)ccc1-2 [flumazenil] (10 µM) | 0.0898 | 88.5% (inactive) |
| CC1(C)C(=O)N(c2ccc(C#N)c(C(F)(F)F)c2)C(=O)N1CCCCO (10 µM) | -0.0623 | 100% (inactive) |
| CC(C)(Oc1ccc(Cl)cc1)C(=O)N1CSCC1C(=O)O (centres undefined) [timofibrate] (10 µM) | 0.0255 | 106% (inactive) |
| O=C(O)c1cc(=O)c2c(OCC(O)COc3cccc4oc(C(=O)O)cc(=O)c34)cccc2o1 [cromoglicic-acid] (10 µM) | 0.204 | 87% (inactive) |
| O=C(Nc1ccc(C(F)(F)F)cn1)N1CCN(c2ncccc2C(F)(F)F)CC1 (10 µM) | 0.0927 | 93.5% (inactive) |
| CC[C@H](C)[C@H](NC(=O)[C@H](Cc1ccc(O)cc1)NC(=O)[C@@H](NC(=O)[C@H](CCCNC(=N)N)NC(=O)[C@@H](N)CC(=O)O)C(C)C)C(=O)N[C@@H](Cc1c[nH]cn1)C(=O)N1CCC[C@H]1C(=O)O (10 µM) | 0.109 | 104% (inactive) |
| CC(C)(C)NCC(O)COc1cccc2[nH]c(C#N)cc12 (centres undefined) [cyanopindolol] (10 µM) | -0.0665 | 107% (inactive) |
| Nc1ccc(-c2nc3ccc(-c4nc5ccc(N)cc5[nH]4)cc3[nH]2)cc1 (10 µM) | -0.218 | 108% (inactive) |

| Compound | morphology score [1] | SARS-CoV-2 infection rate [2] |
| --- | --- | --- |
| CCOC(=O)[C@H](Cc1ccc([N+](=O)[O-])cc1)NC(=O)c1ccccc1 (10 µM) | 0.37 | 84.5% (inactive) |
| CN1CC2c3ccccc3Oc3ccc(Cl)cc3C2C1 (centres undefined) [asenapine] (10 µM) | 0.67 | 41% (active) |
| CCOC(=O)c1ccc(OC(=O)CCCCCNC(=N)N)cc1 [gabexate] (10 µM) | 0.0775 | 102% (inactive) |
| CCOC(=O)[C@H](CCc1ccccc1)N[C@H]1CCc2ccccc2N(CC(=O)O)C1=O [benazepril] (10 µM) | 0.413 | 90.5% (inactive) |
| Nc1ccc(C(=O)Nc2cccc(-c3nc(N4CCOCC4)c4oc5ncccc5c4n3)c2)cn1 (10 µM) | 0.168 | 94.5% (inactive) |
| CC(C)(C)c1cc(C=C(C#N)C#N)cc(C(C)(C)C)c1O [tyrphostin-A9] (0.833333 µM) | 0.116 | 80.5% (inactive) |
| CC[N+](CC)(CC)CCC(O)(c1ccccc1)C1CCCCC1 (centres undefined) [tridihexethyl] (10 µM) | -0.09 | 110% (inactive) |
| O=c1[nH]c2ccccc2n1C1CCN(CCOc2ccccc2)CC1 [oxiperomide] (0.833333 µM) | -0.0147 | 104% (inactive) |
| C[N+](C)(C)CC(=O)O [betaine] (10 µM) | 0.11 | 102% (inactive) |
| CCCCCCCCNC(=O)/C(C#N)=C/c1cn(CCCN(C)C)c2ccccc12 [dynole-34-2] (10 µM) | 0.659 | 35.5% (active) |
| Cc1cc(C)cc(NC(=O)Cc2ccc(OC(C)(C)C(=O)O)cc2)c1 [efaproxiral] (10 µM) | -0.103 | 107% (inactive) |
| C[N+](C)(CCOc1ccccc1)Cc1ccccc1 [bephenium-hydroxynaphthoate] (10 µM) | 0.171 | 94.5% (inactive) |
| COc1ccc(/C=C\c2cc(OC)c(OC)c(OC)c2)cc1OP(=O)(O)O [fosbretabulin] (0.833333 µM) | 0.0485 | 112% (inactive) |
| O=C(O)[C@H]1CC[C@H](c2cc3cccnc3c(-c3cccc(F)c3)n2)CC1 (10 µM) | 0.315 | 103% (inactive) |
| S=C(NCc1ccc2c(c1)OCO2)N1CCN(c2ncnc3c2oc2ccccc23)CC1 [amuvatinib] (0.833333 µM) | 0.0595 | 92.5% (inactive) |
| C/C1=C/C[C@@H](/C(C)=C/c2csc(C)n2)OC(=O)C[C@H](O)C(C)(C)C(=O)[C@H](C)[C@@H](O)[C@@H](C)CCC1 [epothilone-D] (0.833333 µM) | -0.105 | 107% (inactive) |
| COc1ccc2[nH]c(SCc3ncc(C)c(OC)c3C)nc2c1 [omeprazole-sulfide] (10 µM) | 0.191 | 104% (inactive) |
| CC(=O)Nc1nc2c(Oc3cc(-c4ccc(C(F)(F)F)cc4)ncn3)cccc2s1 (10 µM) | 0.163 | 108% (inactive) |
| O=C1NC(=O)c2c1c(-c1ccccc1)cc1[nH]c3ccc(O)cc3c21 (0.833333 µM) | 0.685 | 93.5% (inactive) |

| Compound | morphology score [1] | SARS-CoV-2 infection rate [2] |
| --- | --- | --- |
| O=C(CC12CC3CC(CC(C3)C1)C2)Nc1cccc2nc(NCCNCCO)ccc12 (10 µM) | -0.132 | 116% (inactive) |
| CCOC(=O)[C@H](CCc1ccccc1)N[C@@H](C)C(=O)N1[C@H](C(=O)O)C[C@@H]2CCC[C@@H]21 [ramipril] (10 µM) | 0.0476 | 98.5% (inactive) |
| Cc1cc(C)c(CNC(=O)c2cc(-c3ccc(N4CCN(C)CC4)nc3)cc3c2c(C)cn3C(C)C)c(=O)[nH]1 (10 µM) | 0.171 | 98% (inactive) |
| O=C(O)c1ccc2[nH]cc(CCCCN3CC=C(c4ccccc4)CC3)c2c1 [carmoxirole] (10 µM) | 0.0618 | 96.5% (inactive) |
| CC1(C)[C@@H](O)CC[C@]2(C)[C@H]3C(=O)C=C4[C@@H]5C[C@@](C)(C(=O)O)CC[C@]5(C)CC[C@@]4(C)[C@]3(C)CC[C@@H]12 [enoxolone] (10 µM) | 0.00688 | 110% (inactive) |
| Sc1nc2ccccc2s1 [benzo[d]thiazole-2(3H)-thione] (10 µM) | 0.0522 | 104% (inactive) |
| Cc1ccccc1C(c1ccccc1C)N1C2CCC1CC(O)(c1ccccc1)C2 (centres undefined) (10 µM) | 0.307 | 85% (inactive) |
| O=C(O)c1cc(=O)[nH]c(=O)[nH]1 [orotic-acid] (10 µM) | 0.104 | 104% (inactive) |
| CSc1ccccc1OCC(O)CNC(C)C (centres undefined) [tiprenolol] (10 µM) | -0.224 | 110% (inactive) |
| COc1cc(NC(=O)Nc2cccc(CNC(=O)O[C@H]3CCOC3)c2)ccc1-c1cnco1 [merimepodib] (10 µM) | 0.447 | 62.5% (inactive) |
| CN1CCN(Cc2ccc(-c3cnc4[nH]cc(-c5ccc6[nH]ccc6c5)c4c3)cc2)CC1 (0.833333 µM) | 0.84 | 61% (inactive) |
| CC(C)(C)NC(=O)[C@@H]1C[C@@H]2CCCC[C@@H]2CN1C[C@@H](O)[C@H](Cc1ccccc1)NC(=O)[C@H](CC(N)=O)NC(=O)c1ccc2ccccc2n1 [saquinavir] (10 µM) | 0.0775 | 106% (inactive) |
| CCC(=O)OCC(=O)[C@@]1(OC(=O)CC)[C@@H](C)C[C@H]2[C@@H]3CCC4=CC(=O)C=C[C@]4(C)[C@@]3(Cl)[C@@H](O)C[C@@]21C [beclomethasone-dipropionate] (10 µM) | 0.126 | 105% (inactive) |
| CN(C)C/C=C/C(=O)Nc1cc2c(Nc3ccc(F)c(Cl)c3)ncnc2cc1O[C@H]1CCOC1 [afatinib] (0.833333 µM) | -0.0622 | 114% (inactive) |
| O=C(NC1CCN(CCc2c[nH]c3ccccc23)CC1)c1ccccc1 [indoramin] (10 µM) | 0.105 | 102% (inactive) |
| Nc1nc(=O)c2c([nH]1)NCC(CNc1ccc(C(=O)N[C@@H](CCC(=O)O)C(=O)O)cc1)N2C=O (some centres undefined) [leucovorin] (10 µM) | -0.0198 | 89.8% (inactive) |
| CC(C)NCC(O)COc1cccc2[nH]ccc12 (centres undefined) [pindolol] (10 µM) | 0.0938 | 104% (inactive) |
| C(#Cc1nc2ncccc2nc1OCCN1CCCC1)c1ccccc1 (0.833333 µM) | 0.0988 | 86% (inactive) |
| COc1ccccc1C1(O)CCN(CCCn2c3ccccc3c3ccccc32)CC1 (0.833333 µM) | 0.0278 | 97.5% (inactive) |
